Test results taken from the supplement of paper PMC6555819.

Columns and labels:
Assay in all cases: PBM binding z-score (relative to random genomic background probes); higher = stronger binding; sequences stand for … in GC…GCGATTGACAGCGTAGAATGAAGG
[1] = test system: FXR:RXRa (NR concentration 270 nM, RXRa partner concentration 90 nM)
Summary of the method: (§1)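 Binding buffer was PBS pH 7.4 with 2% milk, 0.02% Triton X-100, 1 mM DTT, 0.2 mg/mL BSA and 0.4 mg/ml salmon testes DNA. In it, ligand-free nuclear receptor dimers were incubated 1 h on custom Agilent 4×180K protein-binding microarrays carrying double-stranded probes. Antibodies against each partner (one per run) detected binding, and z-scores were calculated against random background probes after regression normalization of scanned fluorescence.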

[2] = test system: LXRa:RXRa (NR concentration 270 nM, RXRa partner concentration 90 nM)
Summary of the method: as §1

[3] = test system: LXRa homodimer (NR concentration 270 nM)
Summary of the method: as §1

[4] = test system: LXRb:RXRa (NR concentration 270 nM, RXRa partner concentration 90 nM)
Summary of the method: as §1

[5] = test system: LXRb homodimer (NR concentration 270 nM)
Summary of the method: as §1

[6] = test system: PPARa:RXRa (NR concentration 270 nM, RXRa partner concentration 90 nM)
Summary of the method: as §1

[7] = test system: PPARg:RXRa (NR concentration 180 nM, RXRa partner concentration 90 nM)
Summary of the method: as §1

[8] = test system: PPARg:RXRa 270nM:90nM, anti-RXR (NR concentration 270 nM, RXRa partner concentration 90 nM)
Summary of the method: as §1

[9] = test system: PPARg:RXRa 30nM:10nM, anti-RXR (NR concentration 30 nM, RXRa partner concentration 10 nM)
Summary of the method: as §1

[10] = test system: PPARg:RXRa 90nM:30nM, anti-RXR (NR concentration 90 nM, RXRa partner concentration 30 nM)
Summary of the method: as §1

[11] = test system: PPARg:RXRa DBDmut IVT, anti-RXR (DBD mutation: RXRa K156A/R161A, NR concentration 270 nM, RXRa partner concentration 90 nM)
Summary of the method: as §1

[12] = test system: PPARg:RXRa IVT, anti-PPARg (NR concentration 270 nM, RXRa partner concentration 90 nM)
Summary of the method: as §1

[13] = test system: PPARg DBDmut:RXRa IVT, anti-PPARg (DBD mutation: PPARg1 K132A/R137A, NR concentration 270 nM, RXRa partner concentration 90 nM)
Summary of the method: as §1

[14] = test system: PPARg DBDmut IVT, anti-PPARg (DBD mutation: PPARg1 K132A/R137A, NR concentration 270 nM)
Summary of the method: as §1

[15] = test system: PPARg homodimer (NR concentration 180 nM)
Summary of the method: as §1

[16] = test system: PXR:RXRa (NR concentration 270 nM, RXRa partner concentration 90 nM)
Summary of the method: as §1

[17] = test system: PXR homodimer (NR concentration 270 nM)
Summary of the method: as §1

[18] = test system: RARa:RXR (NR concentration 270 nM, RXRa partner concentration 90 nM)
Summary of the method: as §1

[19] = test system: RARa homodimer (NR concentration 270 nM)
Summary of the method: as §1

[20] = test system: RARb:RXRa (NR concentration 270 nM, RXRa partner concentration 90 nM)
Summary of the method: as §1

Row | Sequence | PBM binding z-score [1] | PBM binding z-score [2] | PBM binding z-score [3] | PBM binding z-score [4] | PBM binding z-score [5] | PBM binding z-score [6] | PBM binding z-score [7] | PBM binding z-score [8] | PBM binding z-score [9] | PBM binding z-score [10] | PBM binding z-score [11] | PBM binding z-score [12] | PBM binding z-score [13] | PBM binding z-score [14] | PBM binding z-score [15] | PBM binding z-score [16] | PBM binding z-score [17] | PBM binding z-score [18] | PBM binding z-score [19] | PBM binding z-score [20]
1 | TAGCCTAGGTCATCCAGGGGCCAGTATAGAAAGC | 4.4 | 3.37 | 0.176 | 2.82 | 0.318 | 3.66 | 2.57 | 2.47 | 0.738 | 1.52 | 1.23 | 2.73 | 0.724 | -0.3 | 1.93 | 2.6 | -0.246 | 3.55 | 0.127 | 3.98
2 | TCTGCTAGGGCAACGATGGTCAGCTAATCTGCTA | -0.264 | -0.36 | -0.78 | -0.55 | -0.884 | 0.0492 | 0.028 | 0.551 | 1.02 | 0.846 | 2.18 | 1.59 | -0.859 | -1.01 | -1.1 | -0.375 | -0.975 | -0.218 | -0.818 | 1.58
3 | AGATTGAGGTTATTAAGATCAGGGAATTGCGGTC | 1.61 | 1.28 | 0.39 | 1.32 | 0.271 | 2.42 | 1.08 | 1.65 | 0.461 | 1.17 | 2.3 | 2.34 | 0.654 | 0.969 | 1.25 | 1.32 | 0.669 | 1.33 | 0.972 | 1.41
4 | AGAATGAGGTTAAGATCAGGGAAACAGAATACAT | 2.37 | 2.14 | -0.0625 | 1.9 | -0.0135 | 3.67 | 2.46 | 2.54 | 1.11 | 1.75 | 2.82 | 2.83 | 1.43 | 0.885 | 0.847 | 1.38 | 0.732 | 2.08 | 0.481 | 2.01
5 | ATCTCTAGGTAAAGATAGCTCAGTGAATGCAAAT | -0.126 | -0.286 | -0.237 | -0.258 | 0.316 | -0.203 | 0.422 | 0.32 | 0.153 | 0.317 | 1.84 | 1.53 | 1.58 | 0.349 | 0.00125 | -0.537 | -0.0577 | -0.292 | 0.787 | -0.195
6 | TCTTGTAGATCAGCTGGTTAAGAAAGCTGGCCAA | 0.0372 | -0.146 | -0.717 | -0.0754 | -0.836 | 0.363 | -1.11 | 1.04 | 2.43 | 1.75 | 1.46 | -0.0157 | -0.253 | -0.0877 | -0.903 | 0.0917 | -0.51 | 0.0228 | -0.485 | -0.526
